Compound activity: PubChem BioAssay, National Center for Advancing Translational Sciences (NCATS)
The list is not random: actives were taken first. Their share in the collection is about 12%.
G9a block: inhibitors of human histone lysine methyltransferase G9a. G9a H3K9 monomethylation, AlphaScreen, 2 h. hit rate 8.8% among 350,000. Potency, µM (top dose mostly 102 µM), hits mostly inhibitors. AID 504332; also: nearly all actives have a fitted effect of over 75% in size
Target sequence (Q96KQ7 913-1193 limits assumed): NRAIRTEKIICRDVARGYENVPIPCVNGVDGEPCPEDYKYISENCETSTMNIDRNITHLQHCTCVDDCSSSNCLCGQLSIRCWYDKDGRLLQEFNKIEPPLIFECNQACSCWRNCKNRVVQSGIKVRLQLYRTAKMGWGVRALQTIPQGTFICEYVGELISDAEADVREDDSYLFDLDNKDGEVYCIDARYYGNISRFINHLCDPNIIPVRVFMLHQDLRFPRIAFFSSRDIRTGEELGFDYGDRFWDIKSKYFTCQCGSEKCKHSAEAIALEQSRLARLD
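Methyltransferase reactions run at room temperature for 2 h (20 nM enzyme, 500 nM biotin-H3K9 peptide, 20 uM SAM) after a 15 min compound preincubation; product detected by AlphaScreen beads and anti-H3K9me1 antibody.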
HP1b chromo inh: inhibitors of HP1-beta chromodomain binding to methylated histone tails. P83916. AlphaScreen HP1-beta / biotin-H3K9me3 peptide binding. Potency, µM (titrated, usually from 114 µM), most hits filed as inhibitors. hit rate 0.56% among 390,000; also: nearly all actives have a fitted effect of over 70% in size
Target sequence (P83916 whole entry, looked up): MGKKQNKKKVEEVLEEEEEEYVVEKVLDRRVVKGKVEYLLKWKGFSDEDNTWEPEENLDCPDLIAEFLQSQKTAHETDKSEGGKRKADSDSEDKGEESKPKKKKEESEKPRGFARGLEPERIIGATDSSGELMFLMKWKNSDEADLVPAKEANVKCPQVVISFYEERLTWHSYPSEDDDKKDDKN
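Compound inhibition of the preformed complex between 50 nM HP1-beta and 50 nM biotinylated H3K9me3 peptide was read by AlphaScreen. Buffer was PBS pH 7.4 with 0.01% Tween-20. Incubations ran 30 min at room temperature, with 10 ug/mL donor/acceptor beads.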
L3MBTL1 inh: blocks human L3MBTL1. AlphaScreen L3MBTL1–H3K9me1 peptide binding. Potency, µM (titrated, usually from 57.1 µM), most hits filed as inhibitors. hit rate 0.66% among 230,000. AID 485360; also: nearly all actives have a fitted effect of over 60% in size
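L3MBTL1 (50 nM) pre-complexed 30 min with biotinylated H3(1-15)K9me1 peptide (75 nM), then compounds added for 30 min at room temperature; AlphaScreen streptavidin donor/nickel chelate acceptor beads (10 ug/mL final) read after 30 min dark incubation.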
Sfp PPTase inh: blocks B. subtilis Sfp PPTase activity; Q9F4F7; Biochemical Sfp PPTase activity, qHTS; Potency, µM, most hits filed as inhibitors; hit rate 3.5% among 310,000; AID 1490;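 also: the enzyme is Sfp with the accession as filed and its product quenches rhodamine fluorescence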
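Fluorescence-quenching assay with 15 nM Sfp, 5 uM rhodamine-CoA and 12.5 uM BHQ-2-labelled ybbR peptide in pH 7.6 Hepes/MgCl2 buffer. Enzyme was pre-incubated with compound for 15 min at room temperature. Rate was taken from the 30-min fluorescence change (525/598 nm).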
BAZ2B block: BAZ2B (human) inhibition; Q9UIF8; AlphaScreen BAZ2B-H3K14Ac peptide displacement; Potency, µM (top dose mostly 114 µM), hits mostly inhibitors; hit rate 4.4% among 360,000; AID 504333; also: nearly all actives have a fitted effect of over 60% in size
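AlphaScreen luminescence quantifies BAZ2B engagement of H3K14Ac peptide; the protein and biotinylated peptide are both at 50 nM final, buffer PBS pH 7.4 with 0.01% Tween-20, all steps at room temperature.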
JMJD2A Tudor inh: blocks the human JMJD2A Tudor domain | O75164 | AlphaScreen JMJD2A-Tudor / H3K4me3 peptide binding | Potency, µM (doses to about 114 µM), usual class: inhibitors | hit rate 4.4% among 390,000; also: nearly all actives have a fitted effect of over 50% in size
Hits are given with their value; 0 = inactive; ? = inconclusive; - = no result shown; ! = a repeat was not active; [ ] = another dose, or the depositor's remark. Calls follow the shape of the dose curve; as a rule, active = well fitted curve in the direction sought with a large enough effect; inconclusive = small, poorly fitted or top-dose-only effect, or another doubt; inactive = no such curve, though single readings can be large; an effect the other way counts as inactive or inconclusive.

SMILES	G9a block	HP1b chromo inh	L3MBTL1 inh	Sfp PPTase inh	BAZ2B block	JMJD2A Tudor inh
O=C(Cn1ncn2c(cc3ccccc32)c1=O)NCc1ccco1	?	0	?	22µM	50µM	?
CC1CCN(C(=O)c2ccc(-c3ccccc3Cl)o2)CC1	40µM	?	0	-	?	0
Cc1nnc(C)c2c(C)n(-c3ccccc3)c(C)c12	0	0	-	0	0	?
CCOC(=O)C1=C(C)NC(=O)CC1c1cc2c(cc1[N+](=O)[O-])OCO2 (centres undefined)	22µM	0	-	?	-	0
CCCOc1ccc(C2C(C(=O)c3ccc(C)o3)=C(O)C(=O)N2CCN2CCOCC2)cc1OC (centres undefined)	?	0	0	0	0	22µM
Nc1c2c(nc3ccccc13)N(C1CCCCC1)CC2	?	0	0	0	?	7.1µM
CC1(C)CC(C)(O)N(Cc2ccccc2)C(=S)N1 (centres undefined)	0	0	0	0	0	0
O=C(c1csnn1)N1CCC[C@@]2(CCN(c3ccncc3)C2)C1	0[12.7 µM]	-	-	0	-	-
CC(C)CC(OC(=O)CNC(=O)c1ccccc1)C(=O)Nc1cc(C(F)(F)F)ccc1Cl (centres undefined)	-	-	-	-	-	0
CCOC(=O)c1cccc(NC(=O)c2ccc3snnc3c2)c1	0	0	-	-	0	0
CN(C)CCNc1nc2sc3c(c2c(=O)n1CCc1ccccc1)CCCCC3	40µM	0	0	0	45µM	50µM
Cc1cc(F)ccc1NC(=O)c1csc2c1CCC(C)C2 (centres undefined)	0	0	-	-	0	0
Cc1nc2c(C)cccn2c1/C(O)=C1\C(=O)C(=O)N(CCN2CCOCC2)C1c1ccncc1 (centres undefined)	0[12.7 µM]	?	0	0	79µM	5.6µM
Cc1ccc(NC(=S)C2=C(O)c3sccc3N(C)S2(=O)=O)cc1	18µM	0	-	0	0	0
Cc1cc(/C=C2\SC(N)=NC2=O)c(C)n1-c1ccccc1	?	0	-	50µM	0	0
CC(C)=CCC/C(C)=C/CC/C(C)=C/CC/C=C(\C)CC/C=C(\C)CCC=C(C)C	0[12.7 µM]	-	-	0	-	-
Cn1ncc(C#N)c1/N=C/N1CCCCCC1	?	0	0	0	0	0
CCOc1ccccc1NC(=O)/C=C/c1ccc(S(=O)(=O)N2CCOCC2)cc1	50µM	0	0	-	0	0
CCCN1CNc2c(c(=O)[nH]c(=O)n2CCc2ccc(OC)c(OC)c2)C1	-	0	-	-	-	0
Cc1cc(C(=O)N/N=C/c2ccc(C)o2)c2ccccc2n1	?	0	0	0	0	0
CN(C)c1ccc(C(CNS(=O)(=O)c2ccc(Br)cc2)N2CCOCC2)cc1 (centres undefined)	?	?	-	-	44.7µM	?
Cc1ccc(C(=O)O/N=C(\N)c2ccc(C(F)(F)F)cn2)cc1	0	0	-	0	0	0
C=CCN1CCCC1CNC(=O)c1cc(S(N)(=O)=O)cc(OC)c1OC (centres undefined)	0[12.7 µM]	-	-	0	-	-
COc1cc(C(=O)NNc2nc3cc4c(cc3s2)OCO4)cc(OC)c1OC	?	0	0	20µM	0	0
COC(=O)c1ccc(-c2ccc(/C=N/NC(=O)Cc3nnc(N)s3)o2)cc1	?	0	0	56.2µM	0	0
SMILES	G9a block	HP1b chromo inh	L3MBTL1 inh	Sfp PPTase inh	BAZ2B block	JMJD2A Tudor inh
CCOC(=O)c1c(C)oc2nc(C)nc(NCc3cccc(OC)c3)c12	0	0	-	-	0	0
COc1ccccc1-c1cc(C(=O)Nc2cc(C)n(Cc3ccc(Cl)cc3)n2)no1	0[12.7 µM]	0	0	39.8µM	0	0
N[C@@H](C(=O)O)c1cc(O)ccc1Cl	-	-	-	0	-	-
CCOC(=O)C1CCN(Cc2nc3ccccc3c(=O)n2-c2ccc(F)cc2)CC1	?	0	-	0	0	0
COc1ccc(N2CCN(c3oc(COc4ccccc4Cl)nc3C#N)CC2)cc1	10µM	?	-	0	7.9µM	?
COc1ccc(OC)c(C(=O)c2ccc([N+](=O)[O-])cc2)c1	-	0	-	-	-	89µM
COCCCN1C(=O)C(=O)/C(=C(/O)c2ccccc2)C1c1ccc2c(c1)OCO2 (centres undefined)	56.2µM	0	0	0	0	?
CC(=O)Nc1ccc(NC(=O)C(C)OC(=O)C2(c3ccc(Cl)cc3)CCCC2)cc1 (centres undefined)	50µM	0	0	0	0	0
CCN1C(=O)c2ccccc2Sc2ccc(NC(=O)N3CCN(c4cc(C)ccc4C)CC3)cc21	0	0	-	-	0	0
O=C1CN(C(=O)COc2ccc(Br)cc2F)c2ccccc2N1	45µM	0	0	0	0	0
Nc1c(C(=O)O)sc2nc3c(cc12)CCCC3	22µM	0	-	0	0	0
CC(C)(C)OC(=O)N(c1cccc2cccnc12)S(=O)(=O)c1ccccc1Br	-	0	-	-	-	0
O=C(CSc1ncn[nH]1)NNC(=O)c1ccccc1	0[0.501 µM]	0	0	-	0	7.94µM
CCOC(=O)c1c(C)oc2nc(C)nc(Nc3ccc(C)c(Cl)c3)c12	0	0	-	-	0	0
O=S(=O)(Nc1cccc2nsnc12)c1ccccc1	0	0	-	0	0	0
Cc1nc2scc(C)n2c(=O)c1S(=O)(=O)Nc1ccc(N2CCN(C(=O)C(C)C)CC2)cc1	0	0	-	0	0	39.8µM!
CC(C)[C@H](NC(=O)OCc1ccccc1)C(=O)N[C@H](C=O)Cc1ccccc1	0	-	-	0	-	-
CC(=O)N1CCN(C(=S)c2ccc(Cl)cc2)CC1	25.1µM	?	0	7.08µM	0	0
O=C(Nc1ccccc1Cc1ccccc1)C1CC(=O)N(c2ccc3c(c2)OCCO3)C1 (centres undefined)	3.5µM	0	-	0	50µM	?
Cn1c(CCN2CCOCC2)nc2cc(NC(=O)COc3ccc(Cl)cc3)ccc21	0	0	0	0	0	0
CCN(CC)CCCNC(=S)N(Cc1ccco1)Cc1cc2cc3c(cc2[nH]c1=O)OCCO3	0	-	0	79µM	0	-
CCOC(=O)C1CCCN(Cc2nc3ccc([N+](=O)[O-])cc3c(=O)n2-c2ccc(OC)cc2OC)C1 (centres undefined)	40µM	0	0	0	0	?
C#CCOCCOCCOCCNc1nc(N2CCN(C(=O)C([C@@H](C)CC)n3cc(C(N)Cc4ccc(O)cc4)nn3)CC2)nc(N2CCN(C(=O)[C@H](CCC(=O)O)n3cc(C(N)CC(C)C)nn3)CC2)n1 (some centres undefined)	?	0	0	0	50µM	56µM
Cn1c2ccccc2c2cc(C(=O)OCC(=O)N3CC(=O)Nc4ccccc43)sc21	50µM	0	0	0	0	0
Cc1cc[n+](CC(=O)c2ccc(NC(=O)c3ccccc3)cc2)cc1	?	0	-	0	0	0
Cc1cccc(N2C(=O)CC(N3CCN(Cc4ccc(Cl)cc4)CC3)C2=O)c1 (centres undefined)	40µM	0	-	0	0	0
CC(=O)OCc1cnc(C)c2oc(=O)c(C(=O)Nc3cc(F)ccc3C)cc12	0	0	-	-	0	0
